# Laboratory results taken from PubChem BioAssay AID1851 (National Center for Advancing Translational Sciences (NCATS), 2009).
# About 5,700 (36%) of roughly 16,000 compounds were called active. Inconclusive results (about 24%) are left out. The list shows a part of the results. Unmarked numbers belong to inactive results. Calls come from the whole dose curve; as a rule, active = well fitted curve in the direction sought with a large enough effect; inconclusive = small, poorly fitted or top-dose-only effect, or effect the other way; inactive = no such curve, though single readings can be large or run the other way.
# Target: Cytochrome P450 1A2 (Homo sapiens) (UniProt P05177)
# Test: Cytochrome panel assay with activity outcomes
# Settings: recombinant CYP, pro-luciferin dealkylation, luminescence, p450-cyp1a2; series mostly up to 57.1 µM; activity, negative = inhibition: at the top concentration
# % is set by controls: 0 for no effect and ±100 for the full control effect.
# Chain of Cytochrome P450 1A2 (Homo sapiens) (P05177 whole entry, looked up): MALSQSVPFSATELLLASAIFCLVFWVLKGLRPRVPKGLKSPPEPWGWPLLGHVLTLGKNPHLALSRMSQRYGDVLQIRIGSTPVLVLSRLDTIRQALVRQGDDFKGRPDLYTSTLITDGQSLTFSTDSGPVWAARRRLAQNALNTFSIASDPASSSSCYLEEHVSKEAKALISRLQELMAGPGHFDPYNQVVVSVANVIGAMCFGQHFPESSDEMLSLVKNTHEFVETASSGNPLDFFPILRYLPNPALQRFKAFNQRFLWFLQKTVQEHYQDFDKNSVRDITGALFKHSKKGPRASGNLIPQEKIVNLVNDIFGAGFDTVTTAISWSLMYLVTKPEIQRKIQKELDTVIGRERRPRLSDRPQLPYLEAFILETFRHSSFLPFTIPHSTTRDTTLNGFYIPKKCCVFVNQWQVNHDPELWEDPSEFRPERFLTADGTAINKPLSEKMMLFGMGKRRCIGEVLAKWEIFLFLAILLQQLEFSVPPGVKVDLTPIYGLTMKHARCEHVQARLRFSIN
SMILES,"activity, negative = inhibition",AC50
c1ccc(-n2ncc3c2ncn2cnnc32)cc1,,6.31 µM (active)
Cn1nc(C(F)(F)F)c(/C=N/OCc2c(Cl)cccc2Cl)c1Cl,,1.26 µM (active)
COc1ccccc1NC(=S)NC(=O)c1ccc(-c2ccc(Cl)cc2)o1,,2.82 µM (active)
CCOC(=O)C1=C(c2ccccc2)N=c2s/c(=C\c3ccc(O)cc3)c(=O)n2C1c1cccs1 (stereo not drawn),-9.66%,
C=CCNCCCCOc1c(Cl)cc(C)cc1Br,,0.2 µM (active)
COC(=O)[C@@H]1O[C@@H](c2c(OC)c(OC)c(C)c(OC)c2OC)[C@H](C)[C@@H](O)[C@@H]1C,-4.49% [at 11.4 µM],
Cn1c(Sc2ccc(-c3cccnc3)n2C)ccc1-c1cccnc1,,0.398 µM (active)
O=C(c1ccccc1Nc1ccc(SC(F)F)cc1)N1CCCCC1,,14.1 µM (active)
CO[C@@H]1COC(=O)C/C=C\[C@H](C)[C@H](OC)COC(=O)[C@H]2CCCN2C(=O)C/C=C\[C@H]1C,1.02% [at 11.4 µM],
COCCn1c(=O)c(-c2cccs2)nc2cnc(Oc3ccccc3)nc21,,2 µM (active)
CN(Cc1ccco1)c1ncnc2ccc(-c3cccc(C#N)c3)cc12,,0.501 µM (active)
Cc1ccc(/C=C/c2ccc(=O)n(Cc3ccc(Cl)cc3Cl)n2)cc1,,10 µM (active)
C[C@@]12CC[C@@H]3c4ccc(O)cc4CC[C@H]3[C@H]1C[C@@H](O)[C@H]2O,-6.98% [at 25.6 µM],
N[C@H](C(=O)O)c1ccc(C(=O)O)c(O)c1,-0.752%,
N#C[C@@H](N=Nc1ccccc1C(=O)O)C(N)=O,-8.23% [at 11.4 µM],
N#Cc1c(-c2ccc3c(c2)OCO3)ccn2nc(-c3cccc(C(F)(F)F)c3)nc12,,0.0562 µM (active)
CCN1C(=O)C2(SC(NC(C)=O)=NN2C(C)=O)c2cc(C)ccc21 (stereo not drawn),-7.91%,
O=C(O)/C(=C\c1ccccc1)c1ccccc1,-20.8% [at 11.4 µM],
COC(=O)C1=C(NC(=O)c2cccs2)CCS1,,2.51 µM (active)
O=C(NC(=S)Nc1ccc2c(c1)OCO2)c1ccccc1,,2.82 µM (active)
O=C(c1ccncc1)N1CCC[C@@]2(CCN(c3ncccn3)C2)C1,-21.1%,
CN(Cc1ccco1)c1ncnc2ccc(-c3ccc4c(c3)OCO4)cc12,,0.501 µM (active)
CC(=O)NCCn1c(SCC(=O)NCc2ccco2)nc2ccccc2c1=O,-20.4%,
Cc1ccccc1C(=O)N1CCN(c2ccc([N+](=O)[O-])c(NCc3ccco3)c2)CC1,,inactive

SMILES,"activity, negative = inhibition",AC50
COCCNC(=O)C1CC(c2cccc(OC)c2)=NO1 (stereo not drawn),-27.9%,
O=C(Cn1c(=O)n(Cc2ccco2)c(=O)c2c3c(sc21)CCCCC3)c1ccccc1,,12.6 µM (active)
N[C@@H](Cc1cccc([N+](=O)[O-])c1)C(=O)O,-10.6% [at 11.4 µM],
Nc1nc(SCC(=O)O)[nH]c(=O)c1N,-10.3% [at 11.4 µM],
NNC(=O)c1ccc[n+](CCc2ccccc2)c1,-20.6% [at 11.4 µM],
Cc1cc2nnc(SCC(=O)N3CCN(c4ccccc4)CC3)n2c(N)n1,-10.5%,
COc1cccc(Nc2ncc3nc(-c4cccs4)c(=O)n(CCC#N)c3n2)c1,,2.51 µM (active)
O=C(NC(=S)Nc1ccc(C(=O)N2CCOCC2)cc1)c1ccc([N+](=O)[O-])cc1,-16.4%,
CC(C)(C)C(=O)Nc1cccc(-c2nc3ccccc3c(=O)o2)c1,,11.2 µM (active)
NCCNC(=S)S,-13.2% [at 2.29 µM],
O=C(Oc1ccccc1)N1CCC2(CC1)CCN(c1ccncc1)CC2,-10.5%,
Cc1ccc(C)c(/C(O)=C2/C(=O)C(=O)N(CCN3CCOCC3)C2c2ccco2)c1 (stereo not drawn),,25.1 µM (active)
COc1cccc(C(=O)Nc2ccc(-c3nnc(-c4ccco4)o3)cc2)c1,2.32%,
O=C(O)/C=C\C(=O)Nc1cccc2c1-c1ccccc1C2=O,,2.51 µM (active)
O=C1CCCCC(=O)c2ccccc2N1,-0.404%,
Cc1ccc(/C=C2\Sc3ccccc3C2=O)s1,,1.78 µM (active)
Cn1c(=O)n(CCC(=O)O)c2ccccc21,-19.4%,
COC(=O)C/C=C\[C@H](C)[C@@H](OC)c1ccccc1Br,-0.474% [at 11.4 µM],
O=C(NNC(=O)c1sc2ccccc2c1Cl)Nc1ccc(Cl)cc1,,0.501 µM (active)
COC(=O)[C@@]1(Cc2ccc(OC)cc2)[C@H]2c3cc(C(=O)N4CCCC4)n(CCn4cc([N+](=O)[O-])nc4C)c3C[C@H]2CN1C(=O)c1ccccc1,2.38%,
COC(=O)C(Cc1ccc(OC(=O)c2ccc(C(F)(F)F)cc2)cc1)N1Cc2ccccc2C1=O (stereo not drawn),-9.91%,
Cc1c(Cl)c(S(N)(=O)=O)cc2c1=NC=NS=2(=O)O,-9.57% [at 2.29 µM],
O=C(CNC(=O)/C(=C\c1ccccc1)NC(=O)c1ccc(Br)cc1)OCc1ccccc1,-27.8%,
CC(=O)c1nnn(-c2nc(N)nc(N(c3ccccc3)c3ccccc3)n2)c1C,,22.4 µM (active)

SMILES,"activity, negative = inhibition",AC50
CCCc1cc(C(=O)Cc2nc3ccccc3s2)c(O)cc1O,,2.24 µM (active)
CC(Cc1ccccc1)C(=O)NCc1ccccn1 (stereo not drawn),,15.8 µM (active)
CCOc1ccc(NC(=O)C(=O)NCC2CCCN2CC)cc1 (stereo not drawn),22.4%,
S=C1SCN(C2CCCCCCCCCCC2)CN1C1CCCCCCCCCCC1,-14.7% [at 2.29 µM],
CCOC(=O)c1cccc(C(=O)OCC)n1,,12.6 µM (active)
Cc1cc(C)nc(NN2C(=O)/C(=C/c3ccccc3)SC2=S)n1,-1.03%,
CN1CCN(c2ncc3nc(-c4cn(C)c5ccccc45)c(=O)n(CCc4ccccc4)c3n2)CC1,-19.4%,
Cc1ccc(C(=O)N2CCN(c3ccc(C(F)(F)F)cn3)CC2)cc1,,14.1 µM (active)
O=C(CC(c1ccccc1)c1ccccc1)Nc1ccc2c(c1)OCCO2,,10 µM (active)
Cn1cccc1C(=O)N1CCC[C@@]2(CCN(Cc3nccs3)C2)C1,-7.87%,
COc1ccc([N+](=O)[O-])cc1COc1ccc2c(-c3ccccc3)cc(=O)oc2c1,-13.8%,
O=C(c1ccccc1NS(=O)(=O)c1cccc([N+](=O)[O-])c1)N1CCOCC1,-7.04%,
CN(C)c1ccc(-c2nccc(NCCN3CCOCC3)n2)cc1,,1.26 µM (active)
CC(=O)N1CCN(c2nc(C)nc3sc4c(c23)CCC(C)C4)CC1 (stereo not drawn),,15.8 µM (active)
CN1C(C(=O)Nc2ccccn2)=C(O)c2sccc2S1(=O)=O,-10.3% [at 25.6 µM],
COc1ccc(S(=O)(=O)N(C)CC(=O)NCc2ccco2)cc1,,inactive
CCCCOC(=O)CSc1nnc(-c2cc(OC)c(OC)c(OC)c2)o1,,31.6 µM (active)
COc1ccc(CNc2ncnc3ccc(-c4c(C)noc4C)cc23)c(OC)c1,,15.8 µM (active)
COc1cc2ccc([C@H](C)NCC#N)cc2cc1OC,,0.501 µM (active)
CCOc1cc(/C=N/NC(=O)c2cc(C)[nH]n2)ccc1OC(=O)c1ccc([N+](=O)[O-])cc1,27.9%,
CC(=O)N(C)c1nnc(-c2cnccn2)s1,,6.31 µM (active)
COc1ccc(C(=O)Nc2ccc(Cl)cn2)cc1Cl,,0.631 µM (active)
COc1ccc(N2CCN(C(=N)/C(C(C)=O)=C(\C)O)CC2)cc1,-6.13%,
C=CCSc1nnc(-c2cc3c(C(F)(F)F)nn(C)c3s2)n1C,,1.12 µM (active)

SMILES,"activity, negative = inhibition",AC50
CC1(C)CC(=O)C/C(=N/NC(=O)CCCOc2ccc(Cl)cc2Cl)C1,,15.8 µM (active)
O=C1c2ccccc2N[C@H](c2cc(Cl)cc(Cl)c2O)N1CCc1ccccn1,5.81% [at 2.29 µM],
CCc1cc2c(nc1CC)CCN(CC/C(C)=N/OC[C@@H](O)[C@@H]1O[C@@H]3OC(C)(C)O[C@@H]3[C@H]1O)C2,-14.1% [at 11.4 µM],
C[C@]12CC3CC(N)(C1)C[C@@](C)(C3)C2,-0.566%,
CCOc1cc(C#N)c(NC(=O)c2cccnc2)cc1OCC,,20 µM (active)
C1CCc2c(nc3nnnn3c2NC2CCCC2)C1,,11.2 µM (active)
CCNc1ncc2nc(-c3cccs3)c(=O)n(Cc3cccs3)c2n1,,1.26 µM (active)
N=C(N)SCc1nc2ccccc2c(=O)n1-c1ccccc1Cl,,1.26 µM (active)
O=S(=O)(c1ccc(Br)cc1)N1CCN(S(=O)(=O)c2ccc(Br)cc2)CC1,-11.2% [at 11.4 µM],
Fc1ccc(Nc2ccnc(-c3ccoc3)n2)cc1,,1 µM (active)
NS(=O)(=O)c1cc2c(cc1Cl)N[C@@H]([C@@H]1C[C@@H]3C=C[C@H]1C3)NS2(=O)=O,-19.7%,
COc1ccc(Nc2ncnc3sc(-c4ccccc4)cc23)cc1,,0.891 µM (active)
CC(C)CC(C(=O)NCC1CCCO1)N(C(=O)Cn1nnc(-c2ccc(F)cc2)n1)c1ccccc1F (stereo not drawn),-7.92%,
O=C(c1cccc(F)c1)N1CCC2(CCN(Cc3cc(C(F)(F)F)cc(C(F)(F)F)c3)CC2)CC1,-5.54%,
CC(=O)Oc1cc(C(C)C)c(OCCN(C)C)cc1C,,3.16 µM (active)
CC(C)NC(=O)/C(=N\O)c1ccccc1,-26.9%,
O=C1C(C2=NC(C(=O)O)C3C(=O)N(c4ccc(Cl)cc4)C(=O)C23)=C(O)c2ccccc21 (stereo not drawn),-5.96%,
Cc1ccc(-c2csc(NC(=S)NC(=O)/C=C/c3ccco3)n2)cc1,,5.62 µM (active)
CC(C)CN(CC(C)C)C1=N/C(=C\c2ccco2)C(=O)N1c1ccccc1,-23.4%,
CN(C)CCCO[C@H]1[C@@H]2OC(C)(C)O[C@@H]2O[C@@H]1[C@H](O)CO,-3.46% [at 25.6 µM],
CN1CCN(c2nc(-c3ccccc3C(F)(F)F)nc3ccccc23)CC1,,10 µM (active)
